Assay outcomes deposited in PubChem BioAssay by National Center for Advancing Translational Sciences (NCATS).
TRHR ag = qHTS for Small Molecule Agonists and Allosteric Enhancers of Human TRH Receptor: Primary Screen for Agonists; activation, % at 2 µM; TRHR cells, calcium flux fluo-8, FDSS agonist mode; 360,000 compounds, 0.18% hits; Thyrotropin-releasing hormone receptor (Homo sapiens), P34981; AID 493084, 2011; note: 0% is about no effect
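TRHR-expressing cells loaded with fluo-8 calcium dye; 23 nL library compound pin-transferred, kinetic FDSS fluorescence (Ex 480/Em 530) recorded about 180 s for agonist-induced calcium release, before a 10 nM TRH EC20 addition for potentiator mode.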
D1 antag = Antagonist of Human D 1 Dopamine Receptor: qHTS | D(1A) dopamine receptor (Homo sapiens), P21728 | HEK293 TREx D1 cells, calcium flux, dopamine EC80; hits give low values | activity change, negative = inhibition, % at 10 µM | 360,000 compounds, 3.2% hits | AID 504652, 2011; in the data active = activity change below about -30%; note: % is set by controls: 0 for no effect and ±100 for the full control effect
Target sequence (P21728 whole entry, looked up): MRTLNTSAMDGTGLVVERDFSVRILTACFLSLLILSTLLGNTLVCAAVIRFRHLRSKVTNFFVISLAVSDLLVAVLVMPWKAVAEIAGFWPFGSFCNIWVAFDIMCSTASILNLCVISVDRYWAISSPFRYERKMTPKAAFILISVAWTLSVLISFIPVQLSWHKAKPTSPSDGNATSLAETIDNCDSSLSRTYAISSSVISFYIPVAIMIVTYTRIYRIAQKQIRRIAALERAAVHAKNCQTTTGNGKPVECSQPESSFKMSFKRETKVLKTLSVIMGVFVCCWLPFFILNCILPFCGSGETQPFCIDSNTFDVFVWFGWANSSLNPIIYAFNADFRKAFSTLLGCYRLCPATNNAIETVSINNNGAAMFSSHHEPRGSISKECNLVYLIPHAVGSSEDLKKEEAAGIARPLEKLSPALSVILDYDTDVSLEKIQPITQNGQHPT
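After overnight tetracycline induction at 30 C, force-coupled D1 HEK293 cells took up a no-wash calcium dye at room temperature. Compounds were added and monitored 180 s, and the response to EC80 dopamine was then recorded.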
TRHR PAM = qHTS for Small Molecule Agonists and Allosteric Enhancers of Human TRH Receptor: Primary Screen for Enhancers | 360,000 compounds, 0.66% hits | Thyrotropin-releasing hormone receptor (Homo sapiens), P34981 | TRHR cells, fluo-8 calcium fluorescence, EC20 TRH enhancement | enhancement, % at 2 µM; in the data active = enhancement above about 30%; note: 0% is about no effect
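Enhancer read-out: after compound pinning and an initial kinetic agonist-mode read, an EC20 of TRH (10 nM final) was injected and fluo-8 calcium signal (Ex 480/Em 530) followed at 1 s/cycle for 100 cycles in TRHR-expressing cells.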
D1 PAM = Potentiators of Human D1 Dopamine Receptor: qHTS | D(1A) dopamine receptor (Homo sapiens), P21728 | HEK293 TREx D1 cells, calcium flux, dopamine EC20 potentiation | potentiation, % at 10 µM | 360,000 compounds, 0.036% hits | AID 504651, 2011; in the data active = potentiation above about 30%; note: 0% is about no effect
D1 agonist = Allosteric Agonists of the Human D1 Dopamine Receptor: qHTS; D(1A) dopamine receptor (Homo sapiens), P21728; HEK293 T-REx D1 cells, calcium flux, agonist mode; activation, % at 2 µM; 360,000 compounds, 1% hits; AID 504660, 2011; note: 0% is about no effect
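Tetracycline-induced HEK293 TREx D1 cells, force-coupled to calcium signalling, were dye-loaded with a no-wash calcium kit. Compound was pin-added after a 10 s baseline. Fluorescence was read kinetically at 1 cycle/s for 180 s, with calcium rises flagged as agonism.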
The depositor's hits bear a star; . = not tested or not shown. Most compounds without a hit are left out; they make up all but 4.6% or so of the library. Cut-off read from the data, not from the text of the source, unless noted: active = activation above about 30%; inactive = the rest.

SMILES | TRHR ag | D1 antag | TRHR PAM | D1 PAM | D1 agonist
Cc1ccc(NC(=O)c2ccn(C)n2)c(Br)c1 | 1 | -5 | 2 | 0 | 1
CCN(CC)C(=O)Cn1c(=O)n(-c2ccc(OC)cc2OC)c(=O)c2c(C)c(C(=O)N(CC)CC)sc21 | 0 | 0 | -8 | -4 | 1
C/C(N)=C(/C#N)C(=O)COC(=O)c1ccccc1O | 0 | 16 | -2 | -6 | 5
COc1cccc(N2CCc3c(C)nc4ccc(Cl)cc4c32)c1 | -1 | 3 | 8 | -11 | 0
CCCn1c(=O)c(C(=O)NNC(=O)c2ccccc2[N+](=O)[O-])c(O)c2ccccc21 | 0 | -6 | 1 | -16 | 2
C/C(=N/OCC(=O)Nc1ccccc1)c1cccs1 | 0 | -3 | 2 | 11 | 31*
CCOC(=O)C1CCN(C(=O)Cn2ncc3c4ccccc4n(Cc4ccc(F)cc4)c3c2=O)CC1 | -1 | 9 | -5 | 0 | 0
Cc1ccc(NC(=O)CCCNC(=O)c2ccc(Cl)cc2)c(O)c1 | -1 | -32* | -3 | 1 | 3
C=Cc1cc2c(s1)c1cnn(Cc3ccccc3F)c(=O)c1n2C | -1 | 13 | -2 | 5 | 2
COc1ccccc1NC(=O)NC1CCCc2ccccc21 (stereo unspecified) | 0 | -5 | 0 | -4 | 2
CCOc1ccc(CNC(=O)C2CCN(C3=NS(=O)(=O)C(c4ccc(C)cc4)=C3CC)CC2)cc1 | 1 | -18 | 3 | -6 | 1
N#CC1=C(N)Oc2cc(O)ccc2C1c1cccnc1 (stereo unspecified) | 0 | -3 | 7 | -7 | 2
COc1ccc(NC(=O)c2cccc(N3C(=O)C4C5CCC(C5)C4C3=O)c2)cc1 (stereo unspecified) | 0 | -80* | 14 | -2 | 6
Cc1cccc(N2CCN(S(=O)(=O)c3ccc4c(c3)C(C(C)C)C(=O)N4)CC2)c1C (stereo unspecified) | -1 | -37* | 2 | 0 | 6
CCC1CCc2c(sc(NC(=O)C3c4ccccc4Oc4ccccc43)c2C(=O)OC)C1 (stereo unspecified) | 0 | -4 | 4 | -3 | 2
COc1ccc(-c2nc3ccccc3nc2-c2ccccc2)cc1 | 0 | 4 | 9 | -3 | 3
COc1cccc(CN2CCc3ccc(NC(=O)CCc4ccc(C)cc4)cc3C2)c1O | 0 | -31* | 7 | 3 | 2
Nc1nonc1C(=O)NCCNCc1ccccc1F | 0 | -3 | 0 | -2 | -2
Cn1nc(OCC(N)=O)ccc1=O | 0 | -51* | 1 | -2 | 1
COCC1CCN(C(=O)c2cc(COc3ccc(-n4cncn4)cc3)on2)CC1 | -1 | -36* | -5 | -1 | 2
O=C(CCNC(=O)c1ccccc1)Oc1ccc([N+](=O)[O-])cc1 | 1 | -46* | -4 | -6 | 6
O=C(Nc1ccc(Cl)cc1)c1ccc(-n2cccn2)c([N+](=O)[O-])c1 | 0 | -32* | -5 | -3 | 19
COc1ccc(NC(=O)CCS(=O)(=O)c2ccc(OC)cc2)cc1 | -2 | -42* | 5 | -12 | -1
COC(=O)CNc1c(-c2ccccc2)nc2ccc(Br)cn12 | -2 | 10 | 38* | 2 | 0
COCCNCCOc1ccccc1-c1ccccc1 | 0 | -31* | 10 | -7 | 17
SMILES | TRHR ag | D1 antag | TRHR PAM | D1 PAM | D1 agonist
COc1cccc(CNC(=O)c2cnc3c(-c4ccc(F)cc4)c(C)nn3c2C)c1 | 0 | -29 | -3 | -9 | 2
COc1ccc(NC(=O)COC(=O)CNS(=O)(=O)/C=C/c2ccccc2)cc1OC | 0 | -3 | -12 | -4 | 1
CCOc1ccc(S(=O)(=O)Nc2ccccc2C(=O)N2CCOCC2)cc1 | 0 | 5 | 4 | -4 | 1
COc1ccc(-c2cc(C(=O)N3CCN(c4ccccc4)CC3)c3ccccc3n2)cc1 | 0 | -37* | -15 | -6 | 3
O=C(Nc1ccc(Nc2ccccc2)cc1)c1ccco1 | 0 | -5 | 2 | 2 | 4
O=C(Cc1ccc2c(c1)OCCO2)N1CCN(S(=O)(=O)c2cccs2)CC1 | 0 | -35* | -3 | -12 | 15
CCN1CCN(C(=O)CCCCCn2c(=O)[nH]c3cc(C(=O)OC)ccc3c2=O)CC1 | 0 | -9 | -1 | -4 | 1
O=C1CCCc2ccccc2N1Cc1cccc(F)c1 | -2 | 8 | 34* | 1 | 1
Cc1c(Cl)ccc2sc(N3CCN(C(=O)C4CC4)CC3)nc12 | 0 | . | -2 | 0 | 8
NC(=O)C1CCN(c2nc(-c3cc4ccccc4o3)cs2)CC1 | -1 | -33* | 4 | -6 | 23
CCOCCCNC(=O)Nc1cc(C(=O)NCc2ccc(C(C)C)cc2)ccc1N1CCCC1 | -1 | 1 | -3 | 0 | 5
COc1ccc(Oc2ccc(C(F)(F)F)cc2NC(=O)c2ccc(C)cc2)cc1 | -2 | -8 | 8 | 5 | 31*
CCOC(=O)c1ccc(NC(=O)CCc2c(C)nc3c(c(C)nn3-c3ccccc3)c2C)cc1 | 2 | -8 | 3 | -2 | 6
Cc1ccccc1C(=O)Nc1cccc(OCc2cc(=O)n3c4c(sc3n2)CCCC4)c1 | -1 | -15 | 32* | -2 | 3
Cc1ccc(Cl)cc1NS(=O)(=O)c1ccc2oc(=O)c3ncn(C)c3c2c1 | 0 | 7 | 7 | 0 | -2
O=C(Nc1ccc(N2CCN(C(=O)c3ccco3)CC2)cc1)c1ccc(Br)cc1 | 0 | -32* | -7 | -11 | 0
CC12CCC(=O)N1C(C(=O)Nc1ccc(F)c(Cl)c1)CS2 (stereo unspecified) | 0 | 4 | 35* | -3 | 1
O=C(CN1CCCC1)N1c2ccccc2Sc2ccc(C(F)(F)F)cc21 | 1 | 11 | -2 | -2 | 1
CCOc1ccc(C(=O)C(C)OC(=O)c2nc(Cl)ccc2Cl)cc1 (stereo unspecified) | -1 | -24 | 0 | 3 | 35*
COc1cccc(NC(=O)CCC2CCN(C(=O)c3scnc3C)CC2)c1 | 1 | 11 | 1 | -24 | 0
Cc1cc(-c2cc(C(=O)NCc3ccccc3)on2)nc(NCC2CC2)n1 | 1 | 7 | 4 | -3 | 11
